The values below come from publication PMC5913336, “True equilibrium measurement of transcription factor-DNA binding affinities using automated polarization microscopy”.

The target of this assay is T1, Cad (Drosophila melanogaster, UniProt P09085 273-344).
T1 sequence: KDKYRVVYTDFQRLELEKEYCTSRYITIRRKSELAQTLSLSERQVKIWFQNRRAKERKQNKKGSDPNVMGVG
Kind of assay: FP; 20 mM Tris-acetate pH 7.0, 50 "nM" NaCl as printed (probably mM), 0.01% Tween 20, 0.1 mM DTT; conventional titration. The settings on record: tags: N-GST (pGEX-6P-1, kept); dsDNA, one strand shown.
As for CCCTTTTTATA, the binding signal was 1 Kd / Kd of best base at the position. The result for CACTATTTATA reads 2.8 Kd / Kd of best base at the position; that for CACTCTTTATA, 7.2 Kd / Kd of best base at the position; that for GACTTTTTATA, 1.8 Kd / Kd of best base at the position.
